# Assay results taken from the supplement of paper PMC8728848.
# Only a selection was taken, and the strongest signals are over-represented in it overall.
# Tests used:
# Assay in all cases: glycan array binding signal (z-score within array); higher = stronger binding
# Settings in all cases: glycan notation: IUPAC condensed, linker removed
# GalNAc3S(b1-4)GlcNAc3S = biological target: GalNAc3S(b1-4)GlcNAc3S
# Summary of the method: (§1)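 Columns mapping to the same glycan were averaged after glycan names were converted to IUPAC-condensed notation. The data come from 3228 arrays in the Consortium for Functional Glycomics database, limited to those with an available protein sequence. Binding is reported as a within-array Z-score averaged across arrays of one protein sequence and across linkers.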
# GalNAc6S(b1-4)GlcNAc = biological target: GalNAc6S(b1-4)GlcNAc
# Summary of the method: as §1
# Glc(b1-6)Glc = biological target: Glc(b1-6)Glc
# Summary of the method: as §1
# GlcA(b1-6)Gal = biological target: GlcA(b1-6)Gal
# Summary of the method: as §1
# [1] = biological target: GlcNAc(a1-4)Gal(b1-4)GlcNAc(b1-3)Gal(b1-4)GlcNAc
# Summary of the method: as §1
# [2] = biological target: GlcNAc(b1-2)[GlcNAc(b1-4)]Man(a1-3)[GlcNAc(b1-4)][GlcNAc(b1-2)Man(a1-6)]Man(b1-4)GlcNAc(b1-4)GlcNAc
# Summary of the method: as §1
# [3] = biological target: GlcNAc(b1-2)[GlcNAc(b1-6)]Man(a1-6)[GlcNAc(b1-4)][GlcNAc(b1-2)Man(a1-3)]Man(b1-4)GlcNAc(b1-4)GlcNAc
# Summary of the method: as §1
# [4] = biological target: GlcNAc(b1-3)Gal(b1-3)GalNAc
# Summary of the method: as §1
# [5] = biological target: GlcNAc(b1-3)Gal(b1-4)GlcNAc(b1-2)Man(a1-3)[GlcNAc(b1-3)Gal(b1-4)GlcNAc(b1-2)Man(a1-6)]Man(b1-4)GlcNAc(b1-4)GlcNAc
# Summary of the method: as §1
# [6] = biological target: GlcNAc(b1-4)Gal(b1-4)GlcNAc
# Summary of the method: as §1
# GlcNAc(b1-6)GalNAc = biological target: GlcNAc(b1-6)GalNAc
# Summary of the method: as §1
# Kdn(a2-3)Gal(b1-4)GlcNAc = biological target: Kdn(a2-3)Gal(b1-4)GlcNAc
# Summary of the method: as §1
# [7] = biological target: Man(a1-2)Man(a1-6)[Man(a1-3)]Man(a1-6)[Man(a1-2)Man(a1-2)Man(a1-3)]Man
# Summary of the method: as §1
# [8] = biological target: Man(a1-3)[Man(a1-6)]Man(a1-6)[Man(a1-2)Man(a1-3)]Man(b1-4)GlcNAc(b1-4)GlcNAc
# Summary of the method: as §1
# [9] = biological target: Neu5Ac(a2-3)Gal(b1-3)GlcNAc
# Summary of the method: as §1
# [10] = biological target: Neu5Ac(a2-3)Gal(b1-3)[Fuc(a1-4)]GlcNAc
# Summary of the method: as §1
# [11] = biological target: Neu5Ac(a2-3)Gal(b1-4)GlcNAc(b1-2)Man
# Summary of the method: as §1
# [12] = biological target: Neu5Ac(a2-3)Gal(b1-4)GlcNAc(b1-2)[Neu5Ac(a2-3)Gal(b1-4)GlcNAc(b1-6)]Man(a1-6)[Neu5Ac(a2-3)Gal(b1-4)GlcNAc(b1-2)Man(a1-3)]Man(b1-4)GlcNAc(b1-4)GlcNAc
# Summary of the method: as §1
# [13] = biological target: Neu5Ac(a2-3)Gal(b1-4)GlcNAc(b1-3)Gal(b1-4)GlcNAc(b1-3)Gal(b1-4)GlcNAc
# Summary of the method: as §1
# [14] = biological target: Neu5Ac(a2-3)Gal(b1-4)[Fuc(a1-3)]GlcNAc(b1-6)[Neu5Ac(a2-3)Gal(b1-3)]GalNAc
# Summary of the method: as §1
# Neu5Ac(a2-6)Gal(b1-4)Glc = biological target: Neu5Ac(a2-6)Gal(b1-4)Glc
# Summary of the method: as §1
# [15] = biological target: Neu5Ac(a2-6)Gal(b1-4)GlcNAc(b1-2)Man(a1-3)Man(b1-4)GlcNAc(b1-4)GlcNAc
# Summary of the method: as §1
# [16] = biological target: Neu5Ac(a2-6)Gal(b1-4)GlcNAc(b1-2)[Neu5Ac(a2-6)Gal(b1-4)GlcNAc(b1-6)]Man(a1-6)[Neu5Ac(a2-6)Gal(b1-4)GlcNAc(b1-2)Man(a1-3)][GlcNAc(b1-4)]Man(b1-4)GlcNAc(b1-4)GlcNAc
# Summary of the method: as §1
# [17] = biological target: Neu5Ac(a2-8)Neu5Ac(a2-3)Gal(b1-3)GalNAc(b1-4)[Neu5Ac(a2-8)Neu5Ac(a2-3)]Gal(b1-4)Glc
# Summary of the method: as §1
# [18] = biological target: Neu5Ac(a2-8)Neu5Ac(a2-8)Neu5Ac(a2-3)[Gal(b1-3)GalNAc(b1-4)]Gal(b1-4)Glc
# Summary of the method: as §1
# [19] = biological target: Neu5Ac(a2-8)Neu5Ac(a2-8)Neu5Ac(a2-8)Neu5Ac(a2-3)[GalNAc(b1-4)]Gal(b1-4)Glc
# Summary of the method: as §1
# [20] = biological target: Neu5Gc(a2-3)Gal(b1-4)[Fuc(a1-3)]GlcNAc
# Summary of the method: as §1
binder,measurement,setting,value
Gs78B-bfa-542-29-542 (Bacteroides fragilis) (protein) SEDINRNPLLPTKEDEKMDGVIYGAYLPNLEKSVIPIGTASESTEPVNRYQIGVNLAGDAWAGYMSPRDNKFNGSKNFTNYFMYENWVNYVYSFMVTDVYSPWMQIKRISQDEGTRNDEIYALAQIIKIAALHRTTDMFGPIPYSQVGKGSFKVAYDSQESVYRSFLKELEEAVQTLDDYSNKSKEVLPAFDIVYNGDVNKWMRFANSLMLRLAIRVRFADAGLAKEYAEKAVKHPAGLINSKELAAQMGKGAGLQMKNPLKVINEEYNDTRMGATIYSYLAGYNDARAAVYFVKNNGFKAVRCGIAKSGDAYNGFTRPNVHEDDPLYWMKASEVCFLKAEGALAGFDMGGSAGDFYNAGIRMSFSENGLDNSSAETYLKDSTRKPANYTDTSNGELSANAPSSITIRWENGATEEEKLERIITQKYLAIFPNGQEAWTEWRRTGYPRQIVVAENKTNSAVLIGNGYDLGGVRRLPYPRTEYEQNGENLHNAISQYLGGVDNAATKVWWDKKSK,glycan array binding signal (z-score),GalNAc3S(b1-4)GlcNAc3S,-0.813
same,glycan array binding signal (z-score),GalNAc6S(b1-4)GlcNAc,-0.336
same,glycan array binding signal (z-score),Glc(b1-6)Glc,-0.312
same,glycan array binding signal (z-score),GlcA(b1-6)Gal,2.77
same,glycan array binding signal (z-score),[1],-0.691
same,glycan array binding signal (z-score),[2],-0.838
same,glycan array binding signal (z-score),[3],-0.844
same,glycan array binding signal (z-score),[4],-0.48
same,glycan array binding signal (z-score),[5],-0.439
same,glycan array binding signal (z-score),[6],-0.828
same,glycan array binding signal (z-score),GlcNAc(b1-6)GalNAc,-0.233
same,glycan array binding signal (z-score),Kdn(a2-3)Gal(b1-4)GlcNAc,2.84
same,glycan array binding signal (z-score),[7],-0.844
same,glycan array binding signal (z-score),[8],3.49
same,glycan array binding signal (z-score),[9],-0.067
same,glycan array binding signal (z-score),[10],-0.793
same,glycan array binding signal (z-score),[11],2.92
same,glycan array binding signal (z-score),[12],0.079
same,glycan array binding signal (z-score),[13],-0.832
same,glycan array binding signal (z-score),[14],5.64
same,glycan array binding signal (z-score),Neu5Ac(a2-6)Gal(b1-4)Glc,-0.346
same,glycan array binding signal (z-score),[15],1.48
same,glycan array binding signal (z-score),[16],-0.454
same,glycan array binding signal (z-score),[17],0.648
same,glycan array binding signal (z-score),[18],-0.843
same,glycan array binding signal (z-score),[19],1.92
same,glycan array binding signal (z-score),[20],0.283
